Here are results for 95 compounds from PubChem BioAssay AID628 (Vanderbilt High Throughput Screening Facility, 2007).

SMILES strings stand for the structures. About 2,200 (3.4%) of roughly 64,000 compounds were called active. The full list was thinned out, with actives kept by preference. Unmarked numbers belong to inactive results.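 How the source made its calls: active means calcium fluorescence response, raw or row-and-column corrected B-score, differing from the plate sample mean either way at a set confidence level, mostly lower; inactive means the rest.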

The target of the experiment is Muscarinic acetylcholine receptor M1 (Rattus norvegicus) (UniProt P08482). The experiment in a line: antagonists of rat M1 muscarinic receptor (AID 628). To be noted: CHO-M1 cells, Fluo-4 calcium, ACh EC80 antagonist mode; at 10 µM; stronger effect = lower value.
Chain of Muscarinic acetylcholine receptor M1 (Rattus norvegicus) (P08482 whole entry, looked up): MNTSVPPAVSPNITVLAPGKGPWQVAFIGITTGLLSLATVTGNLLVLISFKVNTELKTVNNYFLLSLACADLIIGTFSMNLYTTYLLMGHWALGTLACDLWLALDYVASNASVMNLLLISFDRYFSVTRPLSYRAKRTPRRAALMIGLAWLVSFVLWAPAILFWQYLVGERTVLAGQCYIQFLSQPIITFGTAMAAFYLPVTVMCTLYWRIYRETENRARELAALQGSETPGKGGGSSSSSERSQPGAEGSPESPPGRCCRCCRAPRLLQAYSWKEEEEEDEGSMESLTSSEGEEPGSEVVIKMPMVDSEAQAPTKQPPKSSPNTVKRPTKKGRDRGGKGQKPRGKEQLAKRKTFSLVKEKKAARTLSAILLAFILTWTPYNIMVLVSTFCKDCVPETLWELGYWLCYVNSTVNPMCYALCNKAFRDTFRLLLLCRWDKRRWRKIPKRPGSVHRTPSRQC
`CC1Oc2ccccc2N(Cc2cccnc2)C1=O` (stereo not given): the B-score was 1.07.

Take `Cc1cccc(NC(=O)CSc2nnc(NC(=O)CN3CCOCC3)s2)c1`: the B-score was -0.445.

Take `Cc1ccc(C)c(N2CCN(S(=O)(=O)c3ccc4c(c3)oc(=O)n4C)CC2)c1`: the B-score is 0.182.

Take `Cc1ccc(N2CCN(S(=O)(=O)c3ccc(F)cc3)CC2)c(C)c1`: the B-score is 1.98 (active).

Regarding `O=C(O)[C@@H]1CCCN1c1ncnc2sc3c(c12)CCC3`, the B-score is 0.0259.

Take `COc1ccc(CCn2c(=N)c(C(=O)NCc3ccco3)cc3c(=O)n4cccc(C)c4nc32)cc1`: the B-score was -2.38 (active).

On to `O=C(CSc1nc2[nH]ncc2c(=O)n1-c1ccccc1)N1CCCc2ccccc21`, for which the B-score is 0.281.

Consider `CCC1(C)Cc2c(sc3nc4n(c(=O)c23)CCCS4)CO1` (stereo not given), for which the B-score is -1.1 (active).

For the compound `CCOC(=O)N1CCC(NC(=O)CCc2cn(C)c3ccccc23)CC1`, the B-score was 0.483.

With `COc1ccc(C(CC(=O)O)NC(=O)Cc2ccccc2)cc1` (stereo not given), the B-score was -0.777.

With `Cn1c(=NC(=O)c2ccco2)sc2cccc(F)c21`, the B-score is 0.839.

As for `CC(=O)N1CCN(C(=O)Nc2cccc(C(F)(F)F)c2)CC1`, the B-score was -0.154.

Regarding `Cc1ccc(S(=O)(=O)Cn2nnnc2CN2CCN(Cc3ccc4c(c3)OCO4)CC2)cc1`, the B-score is -0.838.

On to `CCOC(=O)N1CCC(NC(=O)COc2cc(=O)n(C)c3ccccc23)CC1`, for which the B-score was 0.854.

Regarding `Cc1ccc(NC(=O)N2CCC(C(=O)NCc3ccc(F)cc3)CC2)cc1`, the B-score was 0.137.

In the case of `CCOC(=O)Cc1csc(NC(=O)CSc2nc(C)cc(=O)[nH]2)n1`, the B-score is -0.287.

Regarding `Cc1cc(Cl)c(S(=O)(=O)NCc2cccnc2)cc1OCC(N)=O`, the B-score was 0.63.

As for `CC1(C)NC(=O)N(CCOc2cccc(Oc3ccccc3)c2)C1=O`, the B-score was -0.997.

For `COC(=O)C1=C(C)Nc2ncnn2C1c1ccco1` (stereo not given), the B-score is 0.342.

On to `O=C(c1cccs1)N1CCCC(c2nc(-c3ccc(F)cc3)no2)C1` (stereo not given), for which the B-score was -1.27.

For `CCOc1ccccc1NC(=O)c1cc(S(=O)(=O)N2CCC3(CC2)OCCO3)ccc1F`, the B-score is -0.759.

For `CS(=O)(=O)N(CC(=O)N1CCOCC1)c1ccc2c3c(cccc13)CC2`, the B-score was 0.0978.

Consider `COc1cccc(OCCOc2cccc(/C=N/n3cnnc3)c2)c1`, for which the B-score is -2.76 (active).

Consider `Cc1ncc(CC(=O)n2cc(C(=O)c3cc(Cl)ccc3O)cn2)s1`, for which the B-score was -0.173.

On to `O=C(C(c1ccccc1)c1ccccc1)N1CCN(CC(O)COc2ccccc2)CC1` (stereo not given), for which the B-score was -2.34 (active).

Regarding `CCOC(=O)C(C(=O)OCC)C(C#N)c1ccccc1` (stereo not given), the B-score is 0.000361.

Turning to `Cc1cc(NC(=O)CSCc2nc(-c3cccc(Cl)c3)oc2C)no1`, the B-score was 0.32.

On to `CCOc1ccccc1NC(=O)CCc1ccc(C)o1`, for which the B-score is 0.759.

Take `C=C(C)Cn1c(N2CCCC2)nc2c1c(=O)[nH]c(=O)n2C`: the B-score was -2.42 (active).

Consider `Cc1ccc(-c2noc(CN3CCN(Cc4ccccc4)CC3)n2)cc1`, for which the B-score is -0.779.

Regarding `O=C(Nc1nnc(-c2ccc(Cl)cc2)o1)c1ccccc1Br`, the B-score is 0.257.

Take `COc1cc(-c2noc(C3CCCN(S(=O)(=O)c4cccc(Cl)c4)C3)n2)cc(OC)c1OC` (stereo not given): the B-score is 0.77.

`O=C1CC(Cc2ccccc2)C(=O)N1c1ccc(Cl)cn1` (stereo not given): the B-score is -0.406.

Consider `Fc1ccc2[nH]c3c(N4CCSCC4)ncnc3c2c1`, for which the B-score is -2.69 (active).

For `CCCCOc1ccc(C(C)(O)CCN2CCOCC2)cc1` (stereo not given), the B-score was -1.77 (active).

On to `CC[C@]1(O)CC2CN(CCc3c([nH]c4ccccc34)[C@@](C(=O)OC)(c3cc4c(cc3OC)N(C=O)[C@H]3[C@@](O)(C(=O)OC)[C@H](OC(C)=O)[C@]5(CC)C=CCN6CC[C@]43[C@@H]65)C2)C1` (stereo not given in full), for which the B-score is -6.81 (active).

In the case of `Cc1ccc(-n2nc3c(c2NC(=O)CCC2CCCCC2)CS(=O)C3)cc1` (stereo not given), the B-score was 0.299.

As for `COc1cc(C2C(C#N)=C(C)NC3=C2C(=O)CC(C)(C)C3)ccc1O` (stereo not given), the B-score is 0.109.

For `COc1cc(Cl)c(C)cc1NC(=O)CSc1nnc(-c2cccnc2)n1Cc1ccco1`, the B-score is 1.15.

As to `CC1CN(Cc2nc3c(c(=O)n(C)c(=O)n3C)n2Cc2cccc(Cl)c2)CC(C)O1` (stereo not given), the B-score was 1.23.

With `Cc1ccc(S(=O)(=O)N2CCC(C(=O)N[C@@H](C)C(=O)NCc3ccccc3)CC2)cc1`, the B-score was 0.328.

Turning to `O=C(O)c1cc(S(=O)(=O)N2CCCCCC2)c(Cl)cc1Cl`, the B-score was -0.939.

Consider `CC(=O)CSc1nnc(CSc2ncccn2)n1C1CCCCC1`, for which the B-score is 0.586.

Take `Cc1nc2ncnn2c(C)c1CCC(=O)N1CCN(C(=O)c2ccco2)CC1`: the B-score was -0.557.

As to `CC1CCCC(C)N1CCCNC(=O)c1cc2c(=O)n(C)c3ccccc3c2n1C` (stereo not given), the B-score was -3.75 (active).

On to `CCc1ccccc1NC(=O)CSc1nnc([C@@H](NC(=O)OC(C)(C)C)C(C)CC)o1` (stereo not given in full), for which the B-score was -0.00145.

Take `CCOC(=O)C1CCCN(Cc2nc(N)nc(Nc3ccc(C)cc3)n2)C1` (stereo not given): the B-score is -0.238.

In the case of `CCCCC(CCC(=O)Nc1ccc(C(=O)OCC)cc1)C(=O)O` (stereo not given), the B-score was 0.867.

Turning to `COC(=O)CNC(=O)c1ccc2c(c1)S(=O)(=O)c1ccccc1C2=O`, the B-score was -0.0488.

Consider `CCC(C)(C)n1nnnc1C(c1cccs1)N1CCN(Cc2ccccc2)CC1` (stereo not given), for which the B-score was 0.103.

For the compound `COc1ccc(-n2ncc3c(N4CCCc5ccccc54)ncnc32)cc1`, the B-score was 0.508.

`CCn1c(=O)cc(OCC(=O)NCCCN2CCN(c3cccc(Cl)c3)CC2)c2ccccc21`: the B-score was -2.45 (active).

On to `Cc1c(C)c2cc3c4c(oc3c(C)c2oc1=O)CCCC4`, for which the B-score was -2.52 (active).

As to `O=C(NCC(F)(F)F)Nc1nnc(C(F)(F)F)s1`, the B-score is -1.96 (active).

Regarding `Cc1ccc(-n2nc3cc(Cl)c(NC(=O)c4ccco4)cc3n2)cc1`, the B-score is 0.0365.

With `CSCCC(Nc1nc2ccccc2s1)C(=O)O` (stereo not given), the B-score was 0.99.

For the compound `O=C(CCCN1C(=O)C2C3C=CC(C3)C2C1=O)N1CCN(c2ccccc2)CC1` (stereo not given), the B-score was -0.518.

In the case of `Cc1ccc(S(=O)(=O)C(C#N)c2nc3ccccc3nc2N2CCCC2)cc1C` (stereo not given), the B-score was 0.0971.

Take `CCOc1cc(/C=N/n2cnnc2)c(Br)cc1O`: the B-score is 0.717.

Consider `O=C1c2ccncc2C(=O)N1C1CCCCC1`, for which the B-score was -0.0556.

With `CC(=O)c1c(N)n(C)c(=O)n(C)c1=O`, the B-score was 0.343.

In the case of `Cc1ccc(S(=O)(=O)N2CCC(N3CCCCCC3)CC2)cc1`, the B-score is -0.781.

On to `N#Cc1ccccc1-n1c(N)c(C(=O)N2CCCC2)sc1=S`, for which the B-score is 0.0882.

In the case of `Cc1ccc(Cc2cncc(O)c2)cc1S(=O)(=O)O`, the B-score is -0.895.

For `CC(C)C1C2=C(CC(C)(C)CC2=O)ON1c1ccccc1` (stereo not given), the B-score was -0.269.

For `COc1ccccc1N1CCN(C(=O)c2cn(-c3ccccc3)nc2-c2cccnc2)CC1`, the B-score is 1.85 (active).

For the compound `CN(C)CCCn1c(N)c(C#N)c2nc(C#N)c(C#N)nc21`, the B-score is -0.181.

Turning to `Cc1ccc2c(c1)NCC(C(=O)NC1CCC(C)CC1)O2` (stereo not given), the B-score was 0.906.

With `CCOc1ccc(C2C(C(=O)NC)=C(C)Nc3nc4ccccc4n32)cc1OC` (stereo not given), the B-score was -3.24 (active).

Take `CCOC(=O)c1c(C)[nH]c(C(=O)COc2ccc3c(c2)OCO3)c1C`: the B-score was -0.104.

Consider `C=CCSc1nc2ccccc2[nH]1`, for which the B-score was -3.2 (active).

With `Cn1c(=O)[nH]c(=O)c2c1nc(N1CCCCCC1)n2CC(=O)c1ccccc1`, the B-score was 0.41.

For `Cc1ccsc1C(=O)OCC(=O)c1cc(C)n(CC2CCCO2)c1C` (stereo not given), the B-score was -0.425.

For `COc1ccc(NC(=O)Nc2cccc3cccnc23)cc1`, the B-score is -0.447.

On to `CCc1ccc(N2CC(C(=O)NC3=NCCS3)CC2=O)cc1` (stereo not given), for which the B-score was -0.382.

Turning to `COc1cccc(-n2cc(C(=O)O)c3ccccc3c2=O)c1`, the B-score was 1.31.

As to `CNC(=O)CSc1nnnn1-c1ccc(C)cc1C`, the B-score is -0.461.

With `CCCc1nnc(NC(=O)CN2C(=O)c3ccccc3S2(=O)=O)s1`, the B-score was -0.485.

As for `CCOC(=O)c1ccc(N2C(=O)CC(N3CCC(C(=O)OCC)CC3)C2=O)cc1` (stereo not given), the B-score was -0.522.

For `Cc1ccc(C(=O)NC2CCN(C(=O)N3CCOCC3)CC2)cc1`, the B-score was -0.472.

Regarding `Cc1noc(C)c1S(=O)(=O)NCCc1ccc(S(N)(=O)=O)cc1`, the B-score was 0.287.

As for `O=S(=O)(c1ccc(OCC(O)CN2CCN(c3ccccc3Cl)CC2)cc1)N1CCOCC1` (stereo not given), the B-score was -1.73 (active).

`CCN(c1ccc2c(c1)OCO2)S(=O)(=O)c1cc(Br)cc2c1N(C(=O)C1CC1)CC2`: the B-score was -0.598.

For the compound `CCN1CCCC1CNC(=O)c1cc2c(=O)n(C)c3ccccc3c2n1C` (stereo not given), the B-score was -1.39.

`CCOC(=O)c1c(NC(=O)CSc2nnc(CN3CCOCC3)n2C)sc2c1CCCC2`: the B-score is -2.5 (active).

Consider `Cc1c(C(=O)N2CCOCC2)[nH]c2ccc(OCc3ccccc3)cc12`, for which the B-score is -2.27.

In the case of `COCCn1c(SCC(=O)Nc2cc(Cl)ccc2OC)nc2c(c1=O)SC(C)C2` (stereo not given), the B-score is -2.72 (active).

Regarding `COC(=O)COc1ccc(S(=O)(=O)N2CCOCC2)cc1`, the B-score was 0.524.

On to `COc1ccc(C2C(C(=O)Nc3ccccc3OC)=C(C)Nc3nnnn32)c(OC)c1` (stereo not given), for which the B-score is -0.00786.

Consider `O=C(COC(=O)c1ccc2c(c1)OCCO2)NCc1ccccc1`, for which the B-score was 0.116.

Take `CCOc1ccc(C(=O)Nc2cc(OC)ccc2OC)cc1`: the B-score is 0.223.

As for `O=C(CC(Cc1ccccc1)C(=O)O)NCCc1ccc2c(c1)OCO2` (stereo not given), the B-score was -0.392.

Take `CC[C@]1(O)C[C@@H]2CN(CCc3c([nH]c4ccccc34)[C@@](C(=O)OC)(c3cc4c(cc3OC)N(C)[C@H]3[C@@](O)(C(=O)OC)[C@H](OC(C)=O)[C@]5(CC)C=CCN6CC[C@]43[C@@H]65)C2)C1`: the B-score was -0.431.

Take `Cn1nnnc1SCC(=O)N1CCN(C(c2ccccc2)c2ccccc2)CC1`: the B-score was -2.4.

For the compound `CC(C)OCCCNC(=O)C1CC(=O)N(C2CCCCCCC2)C1` (stereo not given), the B-score is -0.0238.
